Data published in PubChem BioAssay AID743266 (National Center for Advancing Translational Sciences (NCATS), 2014).
Where “and” joins values, the source holds several entries; their conditions need not be identical. Identical values can stand only once. The campaign covered roughly 410,000 compounds. About 310 (0.076%) were called active. Entries that show only a call come without a potency. Another 2% or so got no clear call; they are omitted. Calls follow the shape of the dose curve; as a rule, active = well fitted activation curve with a large enough effect; inconclusive = small, poorly fitted or top-dose-only effect, or another doubt; inactive = no such curve, though single readings can be large or run the other way. This excerpt belongs to a sample that is enriched for actives. More than one record can exist for a structure, and the calls need not agree.

Each compound was assayed against Parathyroid hormone/parathyroid hormone-related peptide receptor (Homo sapiens) (UniProt Q03431) (assay: qHTS for PTHR1 Agonists: Primary Screen). Settings: HEK293 GP2 PTHR1 cells, GloSensor cAMP luminescence, 1 h; series mostly up to 115 µM.
Sequence of Parathyroid hormone/parathyroid hormone-related peptide receptor (Homo sapiens) (Q03431 whole entry, looked up): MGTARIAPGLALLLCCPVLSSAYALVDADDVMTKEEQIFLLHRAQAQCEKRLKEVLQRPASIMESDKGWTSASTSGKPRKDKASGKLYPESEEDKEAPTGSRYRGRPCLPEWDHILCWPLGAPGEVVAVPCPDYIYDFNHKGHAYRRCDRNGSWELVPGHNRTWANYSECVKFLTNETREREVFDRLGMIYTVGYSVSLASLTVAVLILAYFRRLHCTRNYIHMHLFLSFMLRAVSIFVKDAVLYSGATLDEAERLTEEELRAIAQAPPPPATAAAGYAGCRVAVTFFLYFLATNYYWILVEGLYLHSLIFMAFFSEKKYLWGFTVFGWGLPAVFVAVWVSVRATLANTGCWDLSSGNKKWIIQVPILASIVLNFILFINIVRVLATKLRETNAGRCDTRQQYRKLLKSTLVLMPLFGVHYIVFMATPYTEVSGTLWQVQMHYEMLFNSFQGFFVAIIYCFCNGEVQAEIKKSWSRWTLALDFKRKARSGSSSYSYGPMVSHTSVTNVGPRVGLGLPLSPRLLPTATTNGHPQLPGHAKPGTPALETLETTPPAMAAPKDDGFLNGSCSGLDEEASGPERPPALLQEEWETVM
Source text: The goal of the proposed studies is to discover new compounds that act as potent agonists on the parathyroid hormone receptor type-1 (PTHR1). The PTHR1 plays critical roles in maintaining blood calcium and phosphate levels, as well as in controlling bone remodeling. PTHR1 agonists could thus be useful for treating diseases such as hypoparathyroidism and osteoporosis. In the former disease, an agonist drug would help maintain normal blood calcium and phosphate levels under conditions of parathyroid hormone deficiency. In the latter disease, an agonist drug would stimulate new bone formation and thus reduce the risk of fracture, under conditions of bone fragility, as occurs in aging.
To that end, we performed a quantitative high-throughput screening (qHTS) of the Molecular Libraries Probe Centers Network (MLPCN) compound libraries at the NIH Chemical Genomics Center (NCGC) for the parathyroid hormone receptor type-1 (PTHR1) using a unique HEK-293-derived cell line (GP2) that expresses the PTHR1 and a glosensor cAMP reporter construct.
NIH Molecular Libraries Probe Production Centers Network [MLPCN]
NIH Chemical Genomics Center [NCGC]
Assay Submitter (PI): Thomas Gardella, Massachusetts General Hospital
4 microL are dispensed into a 1536-well micro plate to yield 3,000 cells/well. The plates are then incubated overnight, after which 4 microL of 0.5 mM of BIoTium Luciferin plus 0.5 mM IBMX are added. They are then incubated at 37 degree for one hour before 23 nL of compounds are added through pinning and then incubated at 37 degree again for another hour. After the plates are kept at room temperature for 15 min before they are read on the ViewLux to measure luminescence.
Also: nearly all actives have a fitted effect of over 55% in size.
Potency is read from the fitted curve at half-maximal effect.

| SMILES | Potency |
| --- | --- |
| COc1ccc(-n2nc(C(=O)NCCc3ccc(Cl)cc3)c3c4ccccc4n(C)c3c2=O)cc1Cl | inactive |
| O=C(NCCc1ccccc1)c1ccc2c(c1)N(Cc1ccc(F)cc1)C(=O)c1ccccc1S2(=O)=O | inactive |
| COc1ccc2c(c1)c(=O)c(C(=O)c1ccccc1)cn2CC(=O)Nc1ccc2c(c1)OCCO2 | inactive |
| CCCn1c2ccccc2c2cnn(CC(=O)N(C)c3ccccc3CC)c(=O)c21 | inactive |
| CCC1=Nc2cc(C(=O)NCCCOC(C)C)ccc2Sc2ccc(C)cc21 | inactive |
| O=c1c2cccnc2n(Cc2cccc(F)c2)c(=O)n1Cc1ccccc1Cl | inactive |
| CCC(=O)N1CCc2cc(S(=O)(=O)NC(Cc3ccccc3)C(=O)NCc3ccccc3)ccc21 (configuration not stated) | inactive |
| Cc1oc2ccc(O)c(CN3CCOCC3)c2c1C(=O)Nc1cccc(Cl)c1C | inactive |
| COc1ccc(Cn2cc(C(=O)c3ccc(C)cc3)c(=O)c3cc(OC)c(OC)cc32)cc1 | inactive |
| COc1cc(NC(=O)c2nc3ccccc3nc2C)cc(OC)c1OC | inactive |
| Cc1oc2ccc(O)c(CN3CCCCC3)c2c1C(=O)Nc1cccc(C(F)(F)F)c1 | inactive |
| O=S(=O)(NCCS(=O)(=O)N1CCN(c2ccccc2)CC1)c1ccc(Cl)cc1 | inactive |
| COc1ccccc1CNc1ccc(-c2nc(-c3ccccc3C)no2)cc1[N+](=O)[O-] | inactive |
| Cc1cc(OCC(=O)Nc2ncn[nH]2)c(C)c(C)c1Br | inactive |
| CCc1nc2sc3c(Cl)ncnc3c2c2c1CCCC2 | inactive |
| CC1CCN(S(=O)(=O)c2ccc3c(c2)N(CC(=O)NCCc2ccccc2)C(=O)CO3)CC1 | inactive |
| Cc1oc2ncnc(N3CCCCC3)c2c1C(=O)N1CCN(c2cccc(Cl)c2)CC1 | inactive |
| CCC(CC)c1nn2cc(-c3ccccc3)nc2s1 | inactive |
| CCCCn1c(SCC(=O)N2CCCC2=O)nc2cc(S(N)(=O)=O)ccc21 | inactive |
| CCC1CCCCN1CCCNC(=O)c1cc2c(Cl)nc3ccccc3c2s1 (configuration not stated) | inactive and 25.1 µM (active) |
| Cc1nc2ccn(Cc3cccnc3)c(=O)c2cc1C(=O)N1CCN(c2ccccc2F)CC1 | inactive |

| SMILES | Potency |
| --- | --- |
| COc1ccc(OCCn2cc(C(=O)C3CCCCC3)c3ccccc32)cc1 | inactive |
| CCn1c(=O)c2cc(C(=O)NCCc3ccc(Cl)cc3)sc2c2ccccc21 | inactive |
| Cc1cc(C)c(NC(=O)CCc2c(C)nc3c(c(C)nn3C(C)(C)C)c2C)c(C)c1 | inactive |
| Cc1ccc(Cn2c(C)c3cnn(CC(=O)NCc4ccccc4)c(=O)c3c2C)cc1 | inactive |
| Cc1c(NC(=O)c2cc(=O)c3ccccc3o2)c(=O)n(-c2ccccc2)n1C | inactive |
| COc1ccccc1C(=O)NCCn1cc(SCc2ccccc2Cl)c2ccccc21 | inactive |
| C=Cc1ccc(Cn2c(C(=O)O)c(CNC3CCCC3)c3ccc(C)cc32)cc1 | inactive |
| c1ccc(CSc2ncnc3c2sc2nc(N4CCOCC4)c4c(c23)CCCC4)cc1 | inactive |
| Cc1cc(C)cc(NC(=O)CCCc2nc(-c3ccccc3Cl)no2)c1 | inactive |
| CCCC(=O)N1CCN(c2nc3c(OC)ccc(C)c3s2)CC1 | inactive |
| COc1ccc(OC)c(CNC(=O)CN2C(=O)CCn3nc(-c4cn(C)c5ccccc45)cc32)c1 | inactive |
| Cc1ccc(C(=O)Nc2c(C(=O)NC(C)(C)C)oc3ccccc23)cc1 | inactive |
| CCOc1ccc(C2C(C(=O)Nc3ccc(Cl)cc3)=C(C)Nc3nc(C(F)(F)F)nn32)cc1 (configuration not stated) | inactive |
| CCCCNC(=O)c1cc(-c2ccc(Cl)c(Cl)c2)on1 | inactive |
| COc1ccccc1CN1CCC(CNC(=O)c2cnn(-c3cccc(Cl)c3)c2C2CCN(C(=O)OC(C)(C)C)CC2)CC1 | inactive |
| Cc1ccc(NC(=O)CN2C(=O)CC(C)Sc3ccccc32)c(C)c1 (configuration not stated) | inactive |
| CCOc1cc(C2C(C(=O)Nc3ccc(OC)cc3)=C(C)Nc3nc(SC)nn32)ccc1O (configuration not stated) | inactive |
| Cc1ccc(C(=O)Nc2cc3c(cc2N2CCCC2)n(C)c(=O)c(=O)n3C)cc1 | inactive |
| O=C(Nc1ccc2nc(SCC(=O)N3CCc4ccccc43)sc2c1)c1ccccc1F | inactive |
| COc1ccc(CCNc2nc3c(-c4cccc(F)c4)nnn3c3ccccc23)cc1OC | inactive |
| Cc1ccccc1NC(=O)Cn1cc(C(=O)c2cccs2)c2ccccc21 | inactive |

| SMILES | Potency |
| --- | --- |
| COc1ccc(C)cc1NC(=O)C(=O)NCCc1sc(-c2cccc(C)c2)nc1C | inactive |
| Cc1nc(SCC(=O)Nc2ccc(C(=O)O)cc2)n[nH]1 | inactive |
| CC(C)(C)c1ccc(C(=O)NCC(c2ccco2)S(=O)(=O)c2ccc(F)cc2)cc1 (configuration not stated) | inactive |
| CCc1cccc(C)c1NS(=O)(=O)c1ccc(-c2cc(C)no2)s1 | inactive |
| CCOc1ccccc1CNC(=O)Nc1cn(CC(C)C)c(=O)c2ccccc12 | inactive |
| COc1ccc(-n2c(SCC(=O)Nc3ccc(Cl)c(C)c3)nc3n[nH]c(C)c3c2=N)cc1 | inactive |
| CCC(=O)N1c2ccccc2CC1C(=O)N1CCN(c2ccccc2F)CC1 (configuration not stated) | inactive |
| NS(=O)(=O)c1ccc(CCNC(=O)CCCCCn2c(=O)[nH]c3ccccc3c2=O)cc1 | inactive |
| Cc1ccc(Cn2c(=O)n(-c3ccc(C)cc3)c(=O)c3c2c2cc(C)ccc2n3C)cc1 | inactive |
| Cc1cc(C)c(NC(=O)CSc2nc3nccnc3c(=O)n2CCc2c[nH]c3ccccc23)c(C)c1 | inactive |
| COc1ccccc1NC(=O)C(=O)c1cc(C)n(-c2ccccc2F)c1C | inactive |
| COc1cccc(CNC(=O)C2CCC(CNS(=O)(=O)c3cccs3)CC2)c1 (configuration not stated) | inactive |
| CCOc1ccc(OCC)c(NS(=O)(=O)c2ccc3[nH]c(=O)ccc3c2)c1 | inactive |
| O=C(CSc1nccn1Cc1ccc(F)cc1)NCc1ccccc1 | inactive |
| Cc1ccc(C)c(N2CCN(S(=O)(=O)c3ccc4c(c3)C(C(C)C)C(=O)N4)CC2)c1 (configuration not stated) | inactive |
| COC(=O)c1ccc(NC(=O)CCc2c(C)nc3c(c(C)nn3-c3ccc(C)cc3)c2C)cc1 | inactive |
| CCN(C(=O)Cn1c(=O)nc(-c2ccccc2)c2cc(Cl)ccc21)c1cccc(C)c1 | inactive |
| Cc1ccccc1-c1nc(SCC(=O)N(C)c2ccccc2)c2c(=O)n(C)c(=O)n(C)c2n1 | inactive |
| CCOc1ccc(C(=O)c2cn(Cc3ccccc3OC)c3ccc(F)cc3c2=O)cc1 | inactive |
| Cc1c(C(=O)NCc2ccccc2Br)oc2ccc3c(c12)C(=O)CC(C)(C)O3 | inactive |
